SUMO HTRF inh: inhibitors of human SUMOylation (UBC9). HTRF SUMOylation assay, SAE1/SAE2 + UBC9, in vitro. 0.36% of 290,000 active. inhibition, % at 35 µM. AID 2006. P63279; in the data active means inhibition above about 50%, passing the limit was not always enough; inconclusive means no clear call, values can overlap the other calls
Target sequence (P63279 whole entry, looked up): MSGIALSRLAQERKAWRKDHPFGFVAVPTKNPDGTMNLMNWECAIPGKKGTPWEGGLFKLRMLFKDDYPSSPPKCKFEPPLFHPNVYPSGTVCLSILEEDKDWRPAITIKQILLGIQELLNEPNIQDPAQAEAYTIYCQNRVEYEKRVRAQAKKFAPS
eIF4H inh: inhibitors of RNA binding by human eIF4H; AID 2012; Q15056; eIF4H fluorescence polarization binding assay; inhibition, % at 35 µM; 0.94% of 290,000 active;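 further: calls also rest on retests at 20 µM and on dose response follow-up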
ALR H2O2 inh: human ALR oxidase inhibition via reduced H2O2; purified ALR, DTT oxidation, H2O2 HRP-luminol luminescence; P55789; inhibition, % (no concentration beside the values); AID 485317; 3.8% of 290,000 active;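 active means mean replicate inhibition above about 79%, with every replicate also reaching it, limit read from the data; inconclusive means only one of the two criteria met; inactive means mean below limit and not every replicate reaching it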
Target sequence (P55789 whole entry, looked up): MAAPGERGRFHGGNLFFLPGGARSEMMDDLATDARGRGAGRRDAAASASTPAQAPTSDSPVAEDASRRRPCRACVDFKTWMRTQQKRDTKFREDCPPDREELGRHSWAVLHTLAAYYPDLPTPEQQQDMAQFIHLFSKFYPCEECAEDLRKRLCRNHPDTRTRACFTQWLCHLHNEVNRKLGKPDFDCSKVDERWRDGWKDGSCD
PABP polyA inh: blocks human PABP binding to poly(A) RNA | AID 2014 | 1% of 290,000 active | inhibition, % at 35 µM | P11940 | fluorescence polarization;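 further: calls also rest on retests at 20 µM and on dose response follow-up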
Efflux pump mplx: inhibitors of Candida antifungal efflux pumps expressed in yeast. 0.44% of 330,000 active. AID 485275. S. cerevisiae Candida pump triplex, Nile Red efflux. inhibition, % at 10 µM;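 active means plate passing quality check with inhibition over a set limit, or well fluorescence over plate mean plus 4 SD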;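 further: Nile Red retained in pooled yeast measured as flow cytometry median fluorescence; 0% = buffer negative control and 100% = Enniatin B positive control; higher means more Nile Red kept so more efflux inhibition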
PABP1 MLLE inh: blocks PAM2 peptide binding to the PABP1 MLLE domain. GST-MLLE / FITC-PAM2 fluorescence polarization. inhibition, % at 20 µM. 0.36% of 360,000 active. AID 588489; in the data active means inhibition above about 35%, passing the limit was not always enough;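 further: plate controls were DMSO wells with GST-MLLE for no effect and wells lacking GST-MLLE protein for full effect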
* hit, by the source's call; ? = inconclusive; / = no result given; ! = a repeat was not active. In the library only some 4.7% were active in any assay of this set; here they are far more common. Unless noted, how the calls were made is not given here.

SMILES	SUMO HTRF inh	eIF4H inh	ALR H2O2 inh	PABP polyA inh	Efflux pump mplx	PABP1 MLLE inh
O=[N+]([O-])c1nccn1CC(O)CN1CC1 (centres undefined)	/	/	/	/	/	-1
CC1Oc2cc3c(-c4c(O)cc(O)c5c(O)c6c(cc45)OC(C)C(C)C6=O)c(O)cc(O)c3c(O)c2C(=O)C1C (centres undefined)	?	90*	-24	79*	0	16
COC(=O)c1ccccc1OP1(=O)COc2ccccc2OC1	21	-9	99*	1	0	-3
COC(=O)C1C(O)CC2CCC1N2C (centres undefined)	/	/	/	/	0	-2
COc1ccc(C2CC(c3c(O)n(CCc4ccccc4)c(=O)[nH]c3=O)=NN2)cc1OC (centres undefined)	11	2	11	3	0	-9
CCOC(=O)c1cc2c(cn1)[nH]c1ccccc12	7	7	-31	-10	0	3
COC(=O)C1=C(c2cccc(OCc3ccccc3)c2)C[C@@H]2CC[C@H]1N2C(=O)NCc1ccc(Cl)cc1	/	/	3	/	0	15
COc1ccc(N/N=C/c2c(O)n(-c3cccc(C)c3)c(=O)[nH]c2=O)cc1	3	54	99*	54	0	11
C/C(=N\Nc1ccccc1)c1c(O)n(C)c(=O)n(C)c1=O	4	0	99*	4	0	6
COc1cc(OC)cc(-n2nc(C(=O)N3CCC4(CC3)OCCO4)c3ccccc3c2=O)c1	22	-13	/	-10	0	8
Cc1cccc(N/N=C/c2c(O)[nH]c(=S)[nH]c2=O)c1	/	/	100*	/	/	27
O=C1NC(=O)N(Cc2ccccc2Cl)C(=O)/C1=C/c1cccs1	-5	20	97*	-15	0	18
CN1CCc2nc(SCc3cccc(Br)c3)c(C#N)cc2C1	10	3	99*	0	0	-19
CC[C@@H](CO)NC(=O)[C@@H]1C=C2c3cccc4c3c(cn4C)C[C@H]2N(C)C1	11	?	5	?	0	75*!
CN1C(=O)NC(=O)/C(=C\C=C\c2ccccc2[N+](=O)[O-])C1=O	19	12	11	-1	0	/
Cc1nc2c(=O)n(C)c(=O)nc-2n(C)n1	103*	5	-37	5	0	8
COC(=O)C1=C(c2cccc(C#N)c2)C[C@@H]2CC[C@H]1N2C(=O)NCCOc1ccc(OC)cc1	/	/	-1	/	0	-6
O=P1(Nc2ccc(F)cc2)COc2ccccc2OC1	23	-1	-8	22	0	7
COc1ccc(N/N=C/c2c(O)n(-c3ccc(C)c(C)c3)c(=O)[nH]c2=O)cc1	8	24	99*	7	0	7
Oc1ccc(C(=C(Cl)Cl)c2ccc(O)cc2)cc1	-9	-8	86*	5	1	/
C/C(=N\Nc1ccccc1)c1c(O)n(Cc2ccccc2)c(=O)[nH]c1=O	10	-18	98*	-9	0	1
Cn1c(O)c(C(=O)c2ccccc2)c(=O)n(C)c1=O	-7	56*	46	54*	0	7
O=[N+]([O-])c1cc(O)c(O)c([N+](=O)[O-])c1	/	/	92*	/	0	-8
CN1CCN(c2ccc(Cl)cc2N)CC1	12	-8	10	-2	0	0
CCN(CC)P(=O)(Oc1ccccc1)Oc1ccccc1	-7	9	-6	3	0	7
SMILES	SUMO HTRF inh	eIF4H inh	ALR H2O2 inh	PABP polyA inh	Efflux pump mplx	PABP1 MLLE inh
CN1CCN(c2ccc(NC(=O)Oc3ccccc3)cc2)CC1	10	-18	80*	17	0	-7
COc1ccc(OC)c(N=Cc2c(O)[nH]c(=O)[nH]c2=O)c1	16	-1	-12	5	0	-18
CN1C(=O)N(C)C(=O)C(NS(=O)(=O)c2ccc(N)cc2)(c2ccccc2)C1=O	/	/	/	/	/	-5
Oc1ccc(Cl)cc1	/	/	/	/	0	-12
CCN(CC)c1ccc(CN(C)CCc2ccc(OC)c(OC)c2)cc1	-26	-8	99*	-8	0	5
N[C@H](CO)Cc1ccccc1	/	/	/	/	/	9
O=[N+]([O-])c1ccc(O)c([N+](=O)[O-])c1	/	/	-5	/	0	4
C/C(=N\NC(=O)c1ccccc1)c1c(O)n(C2CCCCC2)c(=O)[nH]c1=O	-6	-11	93*	1	0	3

Compound activity as filed in PubChem BioAssay.
